One may read the inhibition as the change of the read-out against control, counted positive when it falls.

Hit rate of the full screen: of about 5,600 compounds, about 4,500 (80%) were called active. Rule as the data show it: active = inhibition above about 10%; inactive = the rest. So high a share suggests a set chosen from earlier hits. Not all results are given here.

A short description of this assay: GDH-TPI coupling enzyme inhibitors, artefact control for M. tuberculosis FBA inhibitor project, biochemical, fluorescence, high throughput (AID 652141). The note with it: GDH-TPI coupled enzyme counterscreen, at 1 µM, stronger effect = higher value.
For `CCOc1ccccc1C1CC(c2ccccc2)Nc2nc(N)nn21` (stereo not drawn), the inhibition was 132% (active).
For the molecule `COc1ccccc1-c1oc2ccccc2c1C#CCCCCO`, the inhibition is 145% (active).
The figure for `CN1C(=O)c2ccc(NC(=O)C3CCCCC3)cc2C1=O` is -2.4% (inactive); for `CN(C)CCCn1c(N)c(C#N)c2nc(C#N)c(C#N)nc21` it is 76.3% (active).
For `CN1CCN(CCCNC(=O)c2ccc(/C=C3\Oc4ccccc4N(Cc4ccc(Cl)cc4)C3=O)cc2)CC1` the value was -4.56% (inactive); for `O=C(c1cc(-c2ccco2)nc2ccccc12)N(Cc1nnc(-c2ccc(Cl)cc2)o1)C1CC1`, 72.7% (active); for `O=C(CCC(=O)N/N=C/c1ccc(Br)o1)N/N=C/c1ccc(Br)o1`, 88.2% (active).
Consider `CCOc1c2ccc(C(=O)NC3CCCc4ccccc43)cc2nn1CC` (stereo not drawn), for which the inhibition was 7.23% (inactive).
In the case of `CC(C)(C)C(=O)Nc1cccc(-c2ccc[nH]2)n1`, the inhibition is 71% (active).
The figure for `COCc1cc(=O)n2[nH]c(C)c(-c3ccccc3)c2n1` is 39.7% (active).
For `CN(C)Cc1c(O)ccc2c(=O)c(-c3ccccc3Cl)coc12` the value was 3.78% (inactive); for `CC(C)CN1CCNC(=O)C1CC(=O)N(C)CC1CCOCC1` (stereo not drawn), 106% (active).
Regarding `CCOc1ccc2nc(Nc3nc4ccc(NC(C)=O)cc4s3)sc2c1`, the inhibition is 13.8% (active).
Regarding `Cc1ccc(S(=O)(=O)N2C[C@@H](C)[C@]3(C2)[C@H](O)[C@H](OC(=O)NCc2ccccc2)C[C@H]2C(=O)N(c4ccccc4)C(=O)[C@H]23)cc1`, the inhibition is -1.04% (inactive).
The figure for `Fc1ccc(COc2cccc(-c3n[nH]c(=S)o3)c2)cc1` is 137% (active); for `COc1ccccc1C(=O)Nc1ccc(OCC(=O)N2CCCCC2)cc1` it is 137% (active).
On to `Cc1cc(=O)oc2c3c(cc(OCC(=O)NCC(O)c4ccccc4)c12)OC(C)(C)CC3` (stereo not drawn), for which the inhibition was 46.9% (active).
For `CC12CCC(C(=O)N3CCN(c4ncccn4)CC3)(c3nc4ccccc4nc31)C2(C)C` (stereo not drawn) the value was 143% (active); for `COc1cc2nc(N3CCN(C(=O)[C@@H]4CCCO4)CC3)nc(N)c2cc1OC`, 81.7% (active).
As for `CCCCn1c(-c2cccc(C)c2)nc2cc3[nH]c(=O)c(C(C)C)nc3cc21`, the inhibition is 33.5% (active).
Turning to `COc1ccc2[nH]c3ccc(OC)cc3c2c1`, the inhibition is 198% (active).
As for `CCOc1ccc(-c2nnc(-c3ccco3)o2)cc1`, the inhibition was 65% (active).
Consider `COc1cccc2sc3cc(NCC[C@@H]4CCCN4C)ccc3c(=O)c12`, for which the inhibition is 69.2% (active).
In the case of `Cc1cc(=O)n2[nH]c(-c3cccc(Cl)c3)cc2n1`, the inhibition was 82.4% (active).
For the molecule `COc1ccc2sc(-c3ccc(N(C)C)cc3)c(-c3ccc4cc[nH]c4c3)c2c1`, the inhibition was 55.2% (active).
On to `Cc1cc(C)c2nc(-c3ccco3)cc(C(=O)O)c2c1`, for which the inhibition is 2.96% (inactive).
For `CCc1c(C)c2ccc(OC3CCCCC3=O)cc2oc1=O` (stereo not drawn) the value was 78% (active); for `Cc1cc(OCC(=O)NCC(O)c2ccccc2)c2c(C)c(C)c(=O)oc2c1` (stereo not drawn), 187% (active).
